The values that follow come from PubChem BioAssay (NCATS).

The structures appear in SMILES notation. Results filed as inconclusive are left out. Activity calls are given as the source filed them. Unless noted, the call rests on the fitted dose curve; in most records, active means well fitted inhibition curve with a large enough effect; inconclusive means small, poorly fitted or top-dose-only effect; inactive means flat fitted curve, though single readings scatter.

A short description of test [1]: qHTS drug screen for cell cycle checkpoint inhibitors in PARPi-resistant BRCA-mutant ovarian cancer cell lines. (AID 1963452; calls by dose curve). The note with it: PEO1/OlaR viability, CellTiter-Glo luminescence, 96 h, stronger effect = lower value. The procedure, abridged: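 PEO1, PEO4 and PEO1/OlaR ovarian cancer cells, 600 per well, exposed 96 h at 37C to a dilution series. Viability read by CellTiter-Glo luminescence, normalized to DMSO and empty wells; activity summarized as Z-AUC.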

Test [2] in a line: qHTS for identification of novel therapeutic agents for treatment of microphthalmiaassociated transcription factor (MiT) renal cell carcinoma (RCC) (AID 1963991; calls by dose curve; further: potency means the concentration at half of the fitted maximal effect). The note with it: CellTiter-Glo, 48 h; for z-score: stronger effect = lower value. In short, it runs like this:
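Three TFE3-fusion RCC lines (UOK109, UOK124, UOK145), 500 cells/well in complete medium, were treated with MIPE 4.0 compounds for 48 hours at 37 C. Viability was by CellTiter-Glo luminescence, normalized to DMSO (100%) and empty wells (0%); curves fitted over 11 concentrations.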

A short description of test [3]: qHTS profiling for inhibitors of Plasmodium falciparum proliferation (AID 504749). Further: potency means the concentration at half of the fitted maximal effect.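 On activity, negative = inhibition: 0% = DMSO vehicle and full inhibition = artemisinin control.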 On all read-outs here: nearly all actives have a fitted effect of over 60% in size. Particulars: P. falciparum in erythrocytes, SYBR Green DNA, 72 h; for activity, negative = inhibition: at 28.7 µM (top of the series). The procedure, abridged:
(§1)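 Infected RBCs, 0.3% parasitemia/2.5% Hct final; cpd 72 h, 37 C, 5% CO2; lysis buffer with saponin/triton/SYBR Green I, o/n RT dark; FI 485/535; norm. to artemisinin (0.29 uM) and DMSO.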

For test [4], the system named is 3D7. The test is described as above. Particulars: P. falciparum in erythrocytes, SYBR Green DNA, 72 h; series mostly up to 28.7 µM. The procedure, abridged:
as §1

In test [5] the test system is 7G8. The description is as above. The note with it: P. falciparum in erythrocytes, SYBR Green DNA, 72 h; series mostly up to 28.7 µM. The procedure, abridged: as §1
The test system of test [6] is AA1029. The description is as above. The note with it: P. falciparum in erythrocytes, SYBR Green DNA, 72 h; series mostly up to 28.7 µM. The procedure, abridged:
as §1

For test [7], the system named is AS120. Described as above. The note with it: P. falciparum in erythrocytes, SYBR Green DNA, 72 h; series mostly up to 28.7 µM. The procedure, abridged: as §1
Test [8] relates to ATS189. The description is as above. Particulars: P. falciparum in erythrocytes, SYBR Green DNA, 72 h; series mostly up to 28.7 µM. In short, it runs like this: as §1
Test [9] concerns ATS95. The test is described as above. Particulars: P. falciparum in erythrocytes, SYBR Green DNA, 72 h; series mostly up to 28.7 µM. The procedure, abridged:
as §1

For test [10], the system named is C2A. The description is as above. Particulars: P. falciparum in erythrocytes, SYBR Green DNA, 72 h; series mostly up to 28.7 µM. In short, it runs like this:
as §1

The subject of test [11] is CP185. The test is described as above. The note with it: P. falciparum in erythrocytes, SYBR Green DNA, 72 h; series mostly up to 28.7 µM. The procedure, abridged:
as §1

The mark [12] stands for this setting: measured here: PEO1 parental Z-AUC.
The mark [13] stands for this setting: TFE3-RCC UOK109 viability, measured here: UOK109 Z-AUC.
Setting [14] is: TFE3-RCC viability, measured here: UOK124 Z-AUC.
Setting [15] is: TFE3-RCC viability, measured here: UOK145 Z-AUC.

As for `Cn1c(=O)c2c(ncn2CC(O)CO)n(C)c1=O` (stereo not drawn), the Z-AUC was 0.897 (inactive) in test [1], 0.956 in [1] (setting [12]) and 0.893 in test [1] (measured here: PEO4 Z-AUC). The values for the z-score in [2] (setting [13]), in test [2] (setting [14]) and in [2] (setting [15]) were 0.0441, 0.351 and 0.429, respectively.

As for `CN(C)c1ccc(C(=C2C=CC(=[N+](C)C)C=C2)c2ccc(N(C)C)cc2)cc1`, the figures for the Z-AUC in test [1], in test [1] (setting [12]) and in test [1] (measured here: PEO4 Z-AUC) were -1.19 (inactive), -1.68 and -1.8, respectively. Besides, the Potency in test [2] (TFE3-RCC UOK109 viability, active = Z-AUC below -0.8 in all three lines) was 1.18 µM (active); in test [3] (parasite line A), 0.224 µM (active); in test [3] (parasite line B), 0.282 µM (active); in test [4], 0.282 µM (active); in [5], 0.251 µM (active); in test [6], 0.355 µM (active). Moreover, the Potency was 0.447 µM (active) in test [7]; 0.282 µM (active) in [8]; 0.501 µM (active) in test [9]; 0.355 µM (active) in test [10]; 0.398 µM (active) in test [11]. Also, the z-score in [2] (setting [13]) was -1.93; in test [2] (setting [14]) it was -2.26; in test [2] (setting [15]), -1.8.

With `CN(CCOc1ccc(CC2SC(=O)NC2=O)cc1)c1ccccn1` (stereo not drawn), the results for the Z-AUC in [1], in test [1] (setting [12]) and in [1] (measured here: PEO4 Z-AUC) were 0.844 (inactive), 0.498 and 0.826, respectively. Besides, the z-score in [2] (setting [13]) is 1.36; in [2] (setting [14]), 0.588; in test [2] (setting [15]), 0.764. Moreover, the activity, negative = inhibition is -1.7% (inactive) in test [3] (parasite line A) and -10% (inactive) in test [3] (parasite line B). In addition, the Potency result in test [4], in test [5], in test [6], in test [7], in [8] and in [9] was “inactive” each time. Also, the Potency result in test [10] and in test [11] was “inactive” throughout.

Consider `Nc1nc(N)nc(-c2cc(Cl)ccc2Cl)n1`, for which the Z-AUC in [1] is 0.87 (inactive); in [1] (setting [12]), 0.667; in test [1] (measured here: PEO4 Z-AUC), 0.862. Further, the z-score in [2] (setting [13]) turned out to be 0.0738; in [2] (setting [14]), 0.434; in [2] (setting [15]) it was 0.276. The activity, negative = inhibition in test [3] (parasite line A) is -9.21% (inactive); in test [3] (parasite line B), -1.76% (inactive). Moreover, the Potency result in [4], in test [5], in [6], in test [7], in [8] and in test [9] was “inactive” each time. Moreover, the Potency result in test [10] and in test [11] was “inactive” each time.

For `Clc1ccccc1CN1CCc2sccc2C1`, the results for the Z-AUC in test [1], in test [1] (setting [12]) and in test [1] (measured here: PEO4 Z-AUC) were 0.114 (inactive), 0.0683 and 0.329, respectively. Further, the z-score worked out at 0.71 in [2] (setting [13]), 0.609 in test [2] (setting [14]) and 0.692 in test [2] (setting [15]).

For `CN(C)CCc1c[nH]c2ccc(CS(=O)(=O)N3CCCC3)cc12`, the Z-AUC was 1.7 (inactive) in test [1], 1.58 in test [1] (setting [12]) and 1.04 in test [1] (measured here: PEO4 Z-AUC). Besides, the z-score was -0.684 in test [2] (setting [13]), -0.106 in [2] (setting [14]) and 0.603 in test [2] (setting [15]). Also, the activity, negative = inhibition is -2.84% (inactive) in test [3] (parasite line A) and -4.67% (inactive) in test [3] (parasite line B). Besides, the Potency entry in [4], in test [5], in test [6], in [7], in test [8] and in test [9] was “inactive” each time. The Potency entry in [10] and in test [11] was “inactive” each time.

On to `Cc1oc(=O)oc1CN1CCN(c2cc3c(cc2F)c(=O)c(C(=O)O)c2n3C(C)S2)CC1` (stereo not drawn), for which the values for the Z-AUC in [1], in [1] (setting [12]) and in test [1] (measured here: PEO4 Z-AUC) were -0.572 (inactive), -0.35 and -0.652, respectively. For the same compound, the z-score in test [2] (setting [13]) was 0.77; in test [2] (setting [14]), 0.785; in [2] (setting [15]) it was 0.456. Besides, the Potency in [3] (parasite line A) was 11.2 µM (active); in [3] (parasite line B), 8.91 µM (active); in [4], 11.2 µM (active); in test [5], 3.98 µM (active); in [6] it was 6.31 µM (active); in [7], 11.2 µM (active). Further, the Potency in test [8] is 8.91 µM (active); in test [9], 12.6 µM (active); in test [10], 10 µM (active); in [11], 10 µM (active).
